Experimental data published in PubChem BioAssay (NCI).
The panel holds about 83,000 compounds, 20% with a hit somewhere; the sample as a whole holds those more often.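 How to read the values: 0–100, growth inhibition (40 = 60% inhibited); 0, no net growth; -100 to 0, cell death (-40 = 40% of starting cells died; -100 = all dead).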 Calls of active or inactive are those of the source. Rule for the calls: active = growth percent below 10; inactive = the rest.

Experiments:
Experiment in all cases: NCI-60 one-dose screen, 48 h (100 = growth as untreated, 0 = no growth, -100 = all killed)
Settings in all cases: 10 µM
[1] = tested on: SK-MEL-2 melanoma
[2] = tested on: EKVX NSCLC
[3] = tested on: UO-31 renal
[4] = tested on: TK-10 renal
[5] = tested on: ACHN renal
[6] = tested on: CAKI-1 renal
[7] = tested on: A498 renal
[8] = tested on: CCRF-CEM leukemia
[9] = tested on: MOLT-4 leukemia
[10] = tested on: SR leukemia
[11] = tested on: RPMI-8226 leukemia
[12] = tested on: OVCAR-8 ovarian
[13] = tested on: OVCAR-5 ovarian
[14] = tested on: OVCAR-4 ovarian
[15] = tested on: SK-OV-3 ovarian
[16] = tested on: OVCAR-3 ovarian
[17] = tested on: HS 578T breast
[18] = tested on: NCI/ADR-RES ovarian
[19] = tested on: IGROV1 ovarian

Measured: growth

Cc1nc2cc(-n3c(-c4ccc(F)cc4)nc4ccccc4c3=O)ccc2n1Cc1ccccc1
active: [5] 3.65% | [7] -5.66% | [10] -7.66% | [14] -18.3% | [16] -18.7% | [17] 5.86% | [18] 6.09%
inactive: [1] 31.8% | [2] 55.9% | [3] 35.7% | [4] 30.5% | [6] 30.6% | [8] 65.9% | [9] 34.7% | [11] 37.5% | [12] 13% | [13] 65.2% | [15] 58.8%

Cc1noc(C)c1-c1ccc2nc(NC(=O)[C@H]3CCN(C#N)C3)cn2c1
inactive: [1] 74.1% | [2] 94% | [3] 66.9% | [4] 81.2% | [5] 65.3% | [6] 74.4% | [7] 88.9% | [8] 105% | [9] 95.9% | [10] 42.3% | [11] 97.2% | [12] 91.6% | [13] 92.7% | [14] 63.9% | [15] 103% | [19] 82.2% | [16] 71.7% | [17] 84.4% | [18] 95.8%

Nc1ccn([C@@H]2O[C@H](COP(=O)(O)O[C@@H]3C[C@H](n4cc(F)c(=O)[nH]c4=O)O[C@@H]3COP(=O)(O)O[C@@H]3C[C@H](n4cc(F)c(=O)[nH]c4=O)O[C@@H]3COP(=O)(O)O[C@@H]3C[C@H](n4cc(F)c(=O)[nH]c4=O)O[C@@H]3COP(=O)(O)O[C@@H]3C[C@H](n4cc(F)c(=O)[nH]c4=O)O[C@@H]3COP(=O)(O)O[C@@H]3C[C@H](n4cc(F)c(=O)[nH]c4=O)O[C@@H]3COP(=O)(O)O[C@@H]3C[C@H](n4cc(F)c(=O)[nH]c4=O)O[C@@H]3COP(=O)(O)O[C@@H]3C[C@H](n4cc(F)c(=O)[nH]c4=O)O[C@@H]3COP(=O)(O)O[C@@H]3C[C@H](n4cc(F)c(=O)[nH]c4=O)O[C@@H]3COP(=O)(O)O[C@@H]3C[C@H](n4cc(F)c(=O)[nH]c4=O)O[C@@H]3COP(=O)(O)O[C@@H]3C[C@H](n4cc(F)c(=O)[nH]c4=O)O[C@@H]3COP(=O)(O)OCCOCCOCCOCCOCCOCCO)[C@H](O)C2O)c(=O)n1 (stereo not given in full)
inactive: [1] 60.2% | [2] 52% | [3] 13.5% | [4] 56.3% | [5] 11.7% | [6] 26.7% | [7] 46.5% | [8] 21.4% | [9] 26.8% | [10] 44.3% | [11] 50.1% | [12] 40.7% | [13] 89.9% | [14] 84% | [15] 32% | [16] 64.5% | [17] 111% | [18] 39.5%

COC(=O)c1cnc2c(c1)Oc1ccc(Cl)cc1-c1cc(C)nn1-2
inactive: [1] 98.3% | [2] 71.2% | [3] 82.8% | [4] 95.4% | [5] 42.4% | [6] 57.8% | [7] 99.2% | [8] 121% | [9] 102% | [10] 89.3% | [11] 95.6% | [12] 96% | [13] 89% | [15] 76.6% | [16] 44.5% | [17] 56% | [18] 70.3%
active: [14] -13.1%

CCCc1ccnc(NS(=O)(=O)c2ccc(N)cc2)n1
inactive: [1] 97.7% | [2] 58.5% | [3] 86.5% | [4] 93.4% | [5] 112% | [6] 103% | [7] 79.2% | [8] 46.4% | [9] 81.9% | [10] 72.2% | [11] 41.4% | [12] 75.2% | [13] 117% | [14] 54.7% | [15] 95.9% | [19] 96.4% | [17] 82% | [18] 112%

COc1cc(C2=Nc3c/c(=C\c4c(O)[nH]c5ccc(Cl)cc45)ccc3=N2)cc(OC)c1OC
inactive: [1] 31.1% | [2] 77.7% | [3] 35.5% | [4] 35% | [5] 73.2% | [6] 50.4% | [7] 93.4% | [9] 10.3% | [11] 16.3% | [13] 79.6% | [15] 85.7% | [19] 49% | [16] 17.3% | [18] 52.2%
active: [8] 8.61% | [10] -18% | [12] -71.4% | [14] -83.1% | [17] -43.3%

CCC1(C)OC(=O)NC1=O (stereo not given)
inactive: [1] 106% | [2] 101% | [3] 88.6% | [4] 99.3% | [5] 102% | [6] 97.8% | [7] 125% | [8] 83.1% | [9] 112% | [10] 115% | [11] 96.6% | [12] 105% | [13] 97.1% | [14] 112% | [15] 84% | [17] 109% | [18] 95.9%

CCc1c(C)[nH]c(=O)c(C(N)=O)c1C#N
inactive: [1] 96.3% | [2] 103% | [3] 93.5% | [4] 91.9% | [5] 102% | [6] 96.3% | [7] 105% | [8] 99% | [9] 107% | [10] 91.7% | [11] 105% | [12] 104% | [13] 109% | [14] 115% | [15] 100% | [19] 107% | [16] 116% | [17] 95.5% | [18] 119%

CN(C1c2ccccc2Oc2ccccc21)S(=O)(=O)c1cc(Cl)ccc1Cl
inactive: [1] 42.9% | [2] 57.7% | [3] 49.5% | [4] 69% | [5] 53.4% | [6] 54.2% | [7] 20.9% | [8] 42.7% | [9] 43.3% | [10] 12.8% | [11] 67.3% | [12] 65.8% | [13] 84.4% | [14] 69.2% | [19] 53.8% | [16] 19.4% | [17] 76.2% | [18] 51.9%

NC1CCC(Nc2nc(NCc3ccc(-c4cccs4)nc3)c3ncn(C4CCCC4)c3n2)CC1 (stereo not given)
active: [1] -76.8% | [2] -17% | [3] 9.49% | [4] 5.89% | [5] -3.38% | [7] -78.5% | [8] -2.89% | [9] -16.3% | [10] -33.2% | [11] -20.5% | [14] 5.74% | [15] 4.04% | [19] 8.26% | [16] 2.56% | [17] 6.97%
inactive: [6] 15.3% | [12] 12.2% | [13] 22.6% | [18] 38.1%

CCn1nc(-c2ccccn2)c2cccnc2c1=S
inactive: [1] 88.2% | [2] 59.9% | [3] 77.3% | [4] 89.9% | [5] 89.4% | [6] 86.6% | [7] 99.2% | [8] 31.5% | [9] 57.5% | [10] 61.6% | [11] 55.2% | [12] 79.5% | [13] 97% | [14] 26.5% | [15] 94.7% | [16] 15.4% | [17] 96.6% | [18] 91.5%

O=S(=O)(NCCO)c1ccc(OCCOc2ccc(S(=O)(=O)NCCO)cc2)cc1
inactive: [1] 100% | [2] 99.1% | [3] 81.9% | [4] 99.5% | [5] 101% | [6] 94.2% | [7] 86.1% | [8] 102% | [9] 99.6% | [10] 104% | [11] 98% | [12] 98.7% | [13] 99.2% | [14] 107% | [15] 96.1% | [19] 99.9% | [16] 111% | [17] 104% | [18] 97.8%

CCN(CC)CCOC(=O)c1ccc(NC(=O)Nc2cccc(Cl)c2)cc1
active: [8] -4.69%
inactive: [1] 94.7% | [2] 99.2% | [3] 92.5% | [4] 96.1% | [5] 108% | [6] 96.8% | [7] 79.5% | [9] 84.9% | [10] 96.5% | [11] 103% | [12] 97.6% | [13] 105% | [14] 107% | [15] 102% | [19] 105% | [16] 97.6% | [17] 100% | [18] 97.5%

CCOC(=O)Nc1ccc2c(c1)C(=O)N(CCOC)c1ccccc1O2
active: [7] 4.67% | [16] 8.46%
inactive: [1] 39.9% | [2] 45.4% | [3] 62.2% | [4] 58.7% | [5] 48.1% | [6] 38.7% | [8] 20.6% | [9] 35% | [10] 17.5% | [11] 22.2% | [12] 52.8% | [13] 87.9% | [14] 62.1% | [15] 37.3% | [19] 57.8% | [17] 44.4% | [18] 24.1%

CCOc1ccc(-n2cc(-c3ccc(N(C)C)cc3)[n+]3c2CCCCC3)cc1
inactive: [2] 14.1% | [3] 66.1% | [5] 22.2% | [6] 60.9% | [8] 28.3% | [9] 13.4% | [10] 27.3% | [12] 12.2% | [13] 40% | [16] 21.8% | [17] 28.5% | [18] 92.8%
active: [1] -7.29% | [4] 8.78% | [7] -10.2% | [11] 6.41% | [14] 9.15% | [15] -5.85%

Cc1ccc(Cl)cc1Nc1nc(C(F)(F)F)ccc1C(=O)N/N=C/c1c(Cl)cccc1Cl
active: [1] 0.639% | [2] 4.91% | [3] -23.3% | [5] 0.0524% | [6] -12.5% | [7] -13.3% | [8] -21.2% | [9] 8.23% | [11] -51.2% | [15] -8.46% | [19] -8.67% | [16] -28.5% | [17] -10.1% | [18] 5.19%
inactive: [4] 22.7% | [10] 123% | [12] 10.6% | [13] 24.2% | [14] 17.5%
